From PubChem BioAssay
Only some compounds are listed: those with a hit (about 0.37% of all), similar ones and a draw of the others.
Rab7 wt modul: dog Rab7 wildtype GTP binding, inhibitors and activators; GST-Rab7 beads, fluorescent GTP binding, flow cytometry; actives lie on both sides; untreated = 100%, excess cold GTP = 0%; GTP binding activity (percent of control), % at 10 µM; AID 758; 190,000 compounds, 0.055% hits;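 active = fluorescent GTP binding to Rab7 beads changed by at least 20 points from the 100% baseline, either direction, mostly lower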;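 also: median green fluorescence of bound Bodipy-FL-GTP per Rab7 bead population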
Rac1 wt GTP bind: human Rac1 wildtype GTP binding, inhibitors and activators | P63000 | GST-Rac1 beads, fluorescent GTP binding, flow cytometry; actives lie on both sides; 0 = cold GTP competed, 100 = untreated | GTP binding activity (% of control), % at 10 µM | 190,000 compounds, 0.27% hits | AID 757;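 active = GTP binding activity at least 20 points away from the 100% control level, either lower or higher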
HRas wt GTP: modulators of GTP binding to human HRas wildtype | GST-Ras wt beads, Bodipy-FL-GTP binding, flow cytometry; actives lie on both sides | GTP binding activity, % at 10 µM | 190,000 compounds, 0.14% hits | AID 759;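 active = GTP binding activity at least 20% away from the 100% baseline, either lowered as inhibitor or raised as activator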;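 also: 0% = unlabeled GTP competition control and 100% = no-compound control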
Rac1 act GTP bind: modulators of GTP binding to human Rac1 activated mutant. GST-Rac1 activated beads, fluorescent GTP binding, flow cytometry; actives lie on both sides; 100% means binding = to untreated wells. P63000. 190,000 compounds, 0.11% hits. percent activity (GTP binding), % at 10 µM;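 active = GTP binding at least 20 percentage points away from the 100% baseline, in either direction, so actives lie on both sides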
Cdc42 wt: human Cdc42 wildtype GTP binding change, either direction; 190,000 compounds, 0.2% hits; P60953; percent activity (GTP binding), % at 10 µM; GST-Cdc42 beads, Bodipy-GTP binding, flow cytometry; actives lie on both sides;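 active = percent activity GTP binding at least 20 points away from the 100% baseline, either down as inhibitor or up as activator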;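 also: median bead fluorescence of bound Bodipy-FL-GTP at 100 nM; 0% = excess unlabeled GTP control and 100% = no compound control; below 100% means less GTP binding so inhibitor and above means activator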
Target sequence (P60953 whole entry, looked up): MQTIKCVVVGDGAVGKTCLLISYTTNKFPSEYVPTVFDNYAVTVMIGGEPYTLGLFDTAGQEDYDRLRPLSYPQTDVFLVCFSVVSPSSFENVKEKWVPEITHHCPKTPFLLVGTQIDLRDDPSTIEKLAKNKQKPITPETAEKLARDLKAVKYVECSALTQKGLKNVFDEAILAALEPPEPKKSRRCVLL
Rab2A wt mod: changes GTP binding to wildtype dog Rab2A, up or down; GST-Rab2 wt beads, Bodipy-GTP binding, flow cytometry; GTP binding activity, % at 10 µM; 190,000 compounds, 0.19% hits;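 active = GTP binding activity at least 20 points away from 100%, either lowered or raised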;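 also: 0% = beads with excess unlabeled GTP and 100% = no-compound control corrected for plate trend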
* hit, by the source's call; [ ] = dose if it differs, or a comment.

SMILES	Rab7 wt modul	Rac1 wt GTP bind	HRas wt GTP	Rac1 act GTP bind	Cdc42 wt	Rab2A wt mod
COCCCn1c(N)c(C(=O)Nc2sc3c(c2C(=O)OC)CCCC3)c2nc3ccccc3nc21	84.0	84.0	65.0*	82.0	67.0*	66.0*
COc1ccc(-c2cc(=NCCCCCC(=O)O)c3cc(C)ccc3o2)cc1	93.0	71.0*	73.0*	88.0	69.0*	70.0*
Cc1cc(C)cc(N2C(=O)NC(=O)/C(=C\C=C\c3ccco3)C2=O)c1	88.0	78.0*	85.0	84.0	78.0*	83.0
CCN(CC)P(=O)(c1n(CC)cc[n+]1CC)N(CC)CC	106.0	99.0	102.0	99.0	99.0	99.0
O=c1[nH]c(=S)[nH]c(O)c1N=Nc1ccc2c(c1)OCO2	97.0	94.0	93.0	92.0	91.0	94.0
CC1(C)CC(n2[nH]c(=O)c3c2NC(=O)CSC3c2ccccc2)CCO1 (stereo unspecified)	96.0	102.0	97.0	96.0	94.0	75.0*
[N-]=[N+]=NC1C[C@H](n2ccc(=O)[nH]c2=O)O[C@@H]1CO (stereo partly specified)	96.0	102.0	99.0	98.0	97.0	100.0
CC(Oc1ccc(-c2ccccc2)cc1)C(=O)O (stereo unspecified)	126.0*[activator]	157.0*[activator]	137.0*[activator]	130.0*[activator]	161.0*[activator]	141.0*[activator]
CCC(C)NC(=O)c1c(N)n(CCCOC)c2nc3ccccc3nc12 (stereo unspecified)	99.0	99.0	99.0	98.0	99.0	99.0
O=c1[nH]c(=S)[nH]c(O)c1N=Nc1cc2c(cc1[N+](=O)[O-])OCO2	85.0	83.0	82.0	79.0*	79.0*	81.0
CC(C)CN1CCN(Cc2cccc3c2OCO3)CC1CCO (stereo unspecified)	102.0	104.0	100.0	98.0	101.0	100.0
Cc1ccc(C2SCC(=O)Nc3c2c(=O)[nH]n3C2CCOC(C)(C)C2)cc1 (stereo unspecified)	101.0	102.0	100.0	98.0	102.0	101.0
